According to PubChem BioAssay AID1631 (National Center for Advancing Translational Sciences (NCATS), 2009):
About 890 (0.34%) of roughly 260,000 compounds were called active. Another 1% or so got no clear call; they are omitted. Calls come from the whole dose curve; as a rule, active = well fitted activation curve with a large enough effect; inconclusive = small, poorly fitted or top-dose-only effect; inactive = no such curve, though single readings can be large or run the other way. The sample as a whole holds a higher share of actives than the screen did.

biological target: Pyruvate kinase PKM (Homo sapiens) (UniProt P14618); assay: qHTS Assay for Activators of Human Muscle isoform 2 Pyruvate Kinase; settings: purified PKM2, Kinase-Glo ATP luminescence; Potency: activation; series mostly up to 57.5 µM; activation: at the top concentration; note: nearly all actives have a fitted effect of over 55% in size
Source text: NIH Chemical Genomics Center [NCGC] Matthew G. Vander Heiden, M.D., Ph.D. [Harvard Medical School, 77 Avenue Louis Pasteur, Boston, MA 02115] MLPCN Grant: 1 R03 MH085679-01 NCGC Assay Overview: Human pyruvate kinase muscle 2 (hPK-M2) enzyme was supplied as a highly purified (>95% pure) preparation from Harvard Medical School and assayed for its ability to generate ATP from ADP using phosphoenolpyruvate (PEP) as a substrate. ATP generation was detected in a coupled reaction by luciferase-mediated luminescence, an ATP-dependent process. […] The enzyme was assayed at an intermediate level of activity to screen for both inhibitors and activators.
NCGC Assay Protocol Summary: Three uL of substrate mix (at r.t.) in assay buffer (50 mM Imidazole pH7.2, 50 mM KCl, 7 mM MgCl2, 0.01% Tween 20, 0.05% BSA) was dispensed into white solid bottom 1,536 well microtiter plates so that the final concentrations of substrates in the assay were 0.1 mM ADP and 0.5 mM PEP. 23 nL of compound were delivered by a pin tool and 1 uL of enzyme mix in assay buffer (4 degree Celsius) was added. Plates were incubated at room temperature for 1 hour. Two uL of detection mix (Kinase-Glo, Promega; at 4 degree Celsius protected from light) was added and luminescence read by a ViewLux (Perkin Elmer) at 5 second exposure/plate. Data were normalized to the uninhibited and AC100 inhibition (no enzyme). To monitor activation, the first column contained a titration of the activator, NCGC00031955-01 (16-point 1:2 dilutions in duplicate starting at 57 uM) and the first 16 rows of column 4 contained 57 uM of NCGC00031955-01.
% is set by controls: 0 for no effect and ±100 for the full control effect; potency is the fitted concentration of half-maximal effect.

Sequence of Pyruvate kinase PKM (Homo sapiens) (P14618 whole entry, looked up, canonical isoform): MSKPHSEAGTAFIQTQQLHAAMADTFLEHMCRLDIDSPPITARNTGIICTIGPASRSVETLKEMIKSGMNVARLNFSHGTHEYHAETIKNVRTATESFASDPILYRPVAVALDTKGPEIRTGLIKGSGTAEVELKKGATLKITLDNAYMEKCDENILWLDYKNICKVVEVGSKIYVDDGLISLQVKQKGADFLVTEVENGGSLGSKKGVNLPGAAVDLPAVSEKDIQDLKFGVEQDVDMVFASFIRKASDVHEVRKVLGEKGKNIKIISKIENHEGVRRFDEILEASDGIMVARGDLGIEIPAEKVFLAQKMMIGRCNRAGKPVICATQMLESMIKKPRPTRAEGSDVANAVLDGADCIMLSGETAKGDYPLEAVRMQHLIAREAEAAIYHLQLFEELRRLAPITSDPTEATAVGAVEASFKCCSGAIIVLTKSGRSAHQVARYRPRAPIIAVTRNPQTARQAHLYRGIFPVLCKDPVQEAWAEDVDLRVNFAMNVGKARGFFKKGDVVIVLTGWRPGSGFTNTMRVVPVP

SMILES	activation	Potency
Cc1nc2ccccc2c(=O)n1-c1ccc(Cl)cc1Cl	-0.0497% [at 11.5 µM, 0% is enzyme alone, no compound] (inactive)	
O=c1c2ccccc2nc(-c2ccco2)n1-c1ccc(Br)cn1	6.38% (inactive)	
CCCCn1c(=O)c(C(=O)Nc2ccccc2Cl)c(O)c2ccccc21	0.939% (inactive)	
O=c1c2ccccc2nc(/C=C/c2ccco2)n1-c1ccccc1O		3.98 µM (active)
CN(C)C(=O)Oc1ccc(NC(=O)N2CCOCC2)cc1	1.13% (inactive)	
